Results on 40 compounds are retold here after PubChem BioAssay AID602143 (Vanderbilt Specialized Chemistry Center, 2011).

Active and inactive are the calls of the source. Cut-off read from the data, not from the text of the source: active = remaining activity below about 50%; inactive = the rest.

In this assay the target is Phospholipase D2 (Homo sapiens) (UniProt O14939). Briefly: PLD2 inhibitors in cells, cell-based, HEK293, single concentration (AID 602143).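 Note: tested at 200 nM.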 Conditions: HEK293 cellular PLD2 activity, percent of control; stronger effect = lower value.
Sequence of Phospholipase D2 (Homo sapiens) (O14939 whole entry, looked up): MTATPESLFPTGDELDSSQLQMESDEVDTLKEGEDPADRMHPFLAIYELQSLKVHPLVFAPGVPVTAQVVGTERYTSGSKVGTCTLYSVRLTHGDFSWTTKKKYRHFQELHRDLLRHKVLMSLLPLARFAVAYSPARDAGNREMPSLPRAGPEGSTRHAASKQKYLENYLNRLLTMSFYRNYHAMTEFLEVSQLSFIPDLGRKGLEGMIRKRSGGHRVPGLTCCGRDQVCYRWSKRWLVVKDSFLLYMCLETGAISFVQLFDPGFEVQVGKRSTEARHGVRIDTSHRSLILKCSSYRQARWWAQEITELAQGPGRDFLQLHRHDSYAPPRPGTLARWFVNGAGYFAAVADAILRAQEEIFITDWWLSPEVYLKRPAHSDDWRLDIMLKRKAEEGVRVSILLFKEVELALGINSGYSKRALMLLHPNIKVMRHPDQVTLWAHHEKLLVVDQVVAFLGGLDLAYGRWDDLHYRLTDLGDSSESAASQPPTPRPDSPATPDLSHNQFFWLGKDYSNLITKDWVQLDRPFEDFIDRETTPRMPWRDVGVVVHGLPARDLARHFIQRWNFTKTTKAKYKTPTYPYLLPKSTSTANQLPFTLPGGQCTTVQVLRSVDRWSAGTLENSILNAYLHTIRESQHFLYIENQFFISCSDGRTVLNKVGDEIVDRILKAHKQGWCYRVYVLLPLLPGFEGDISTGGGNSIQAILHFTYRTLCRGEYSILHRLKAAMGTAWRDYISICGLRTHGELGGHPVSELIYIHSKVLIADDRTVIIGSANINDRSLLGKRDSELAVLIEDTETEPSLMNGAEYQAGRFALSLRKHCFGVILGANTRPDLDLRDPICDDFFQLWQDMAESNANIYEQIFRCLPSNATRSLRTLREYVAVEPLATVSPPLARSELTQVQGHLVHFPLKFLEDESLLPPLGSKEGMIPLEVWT
Sequence of Phospholipase D2 (Homo sapiens) (O14939 whole entry, looked up): as above
As usually defined, the remaining activity is the signal under treatment as a percentage of the control signal. Regarding `C[C@@H](CN1CCC(n2c(=O)[nH]c3ccccc32)CC1)NC(=O)c1ccc(F)c(F)c1`, the remaining activity is 75.6% (inactive). Then `C[C@@H](CN1CCC(n2nnc3cc(C(F)(F)F)ccc32)CC1)NC(=O)c1cnc2ccccc2c1`, with 86.9% (inactive); and `O=C1c2ccccc2C(=O)N1CCN1CCC(n2c(=O)[nH]c3cc(Cl)ccc32)CC1`, with 90.8% (inactive); and `O=C(NCCN1CCN(c2ccncc2)CC1)c1cc2ccccc2s1`, with 90.5% (inactive).

On to `O=C(NCCN1CCC(n2c(=O)[nH]c3ccccc32)CC1)c1ccc(-c2ccccc2)o1`, for which the remaining activity was 68.6% (inactive). Then `O=C(NCCN1CCC(n2c(=O)[nH]c3ccccc32)CC1)NC(c1ccccc1)c1ccccc1`, with 123% (inactive); and `O=C(NCCN1CCC(n2c(=O)[nH]c3ccccc32)CC1)c1cccc2cccnc12`, with 74.2% (inactive). To `O=C(NCCN1CCC(n2c(=O)[nH]c3ccccc32)CC1)c1ccc2c(ccc3ccc4ccccc4c32)c1` belongs 96.7% (inactive); to `C[C@@H](CN1CCC(n2c(=O)[nH]c3ccccc32)CC1)NC(=O)C1C[C@H]1c1ccccc1` (stereo not given in full), 105% (inactive); to `O=C1c2ccccc2C(=O)N1CCCN1CCC(n2c(=O)[nH]c3ccccc32)CC1`, 97.3% (inactive). Then `O=C(NCCN1CCC(n2c(=O)[nH]c3ccccc32)CC1)NCc1cccc(F)c1`, with 101% (inactive); and `O=C(NCCN1CCN(c2ccncc2)CC1)c1ccc2ccccc2c1`, with 110% (inactive); and `CCCS(=O)(=O)NCCN1CCC(n2c(=O)[nH]c3ccccc32)CC1`, with 64.7% (inactive). Consider `O=C(NCCN1CCC(n2c(=O)[nH]c3ccccc32)CC1)c1ncccn1`, for which the remaining activity was 90.1% (inactive). Then `C[C@@H](CN1CCC(n2c(=O)[nH]c3ccc(F)cc32)CC1)NC(=O)c1ccc(F)cc1`, with 66.8% (inactive); and `O=c1[nH]c2ccccc2n1C1CCN(CCNS(=O)(=O)c2cccc3cccnc23)CC1`, with 112% (inactive); and `CN1CCC2(CCN(CCNC(=O)c3ccc4ccccc4c3)CC2)C1=O`, with 129% (inactive). With `C[C@@H](CN1CCC(n2c(=O)[nH]c3cc(-c4ccc(F)c(F)c4)ccc32)CC1)NC(=O)[C@H]1C[C@@H]1c1ccccc1`, the remaining activity is 80.4% (inactive). Then `O=C(NCCN1CCC2(C=Cc3ccccc32)CC1)c1cnc2ccccc2c1`, with 92.4% (inactive); and `C[C@@H](CN1CCC(n2c(=O)[nH]c3cc(-c4ccc(C(F)(F)F)cc4)ccc32)CC1)NC(=O)[C@H]1C[C@@H]1c1ccccc1`, with 70.9% (inactive).

Regarding `Cn1c(=O)n(C2CCN(CCNC(=O)c3ccc(F)cc3)CC2)c2ccccc21`, the remaining activity is 69.8% (inactive). To `Cc1ccc(C(=O)N[C@@H](C)CN2CCC(n3c(=O)[nH]c4cc(Cl)ccc43)CC2)cc1` belongs 86% (inactive); to `O=C(NCCN1CCC(n2c(=O)[nH]c3ccccc32)CC1)c1cc(-c2ccccc2)no1`, 50.8% (inactive). Then `C[C@@H](CN1CCC2(C=Cc3ccccc32)CC1)NC(=O)c1ccc2ccccc2c1`, with 147% (inactive).

On to `O=c1[nH]c2ccccc2n1C1CCN(CCNC(=S)Nc2ccc(Cl)c(Cl)c2)CC1`, for which the remaining activity was 93.9% (inactive).

`O=C(NCCN1CCC2(C=Cc3ccccc32)CC1)c1ccc2ccccc2c1`: the remaining activity is 119% (inactive). Then `C[C@H](CN1CCC(n2nnc3ccccc32)CC1)NC(=O)c1ccc2ccccc2c1`, with 48.2% (active). Consider `O=c1[nH]c2ccccc2n1C1CCN(CCNS(=O)(=O)c2ccc(F)cc2)CC1`, for which the remaining activity is 75.9% (inactive). Then `O=C1c2ccccc2C(=O)N1CCN1CCC(n2c(=O)[nH]c3ccccc32)CC1`, with 87.7% (inactive); and `O=C(NCCN1CCC(C(=O)NCC2CC2)CC1)c1ccc2ccccc2c1`, with 108% (inactive).

Turning to `C[C@@H](CN1CCC(n2c(=O)[nH]c3ccccc32)CC1)NC(=O)Cc1cccs1`, the remaining activity is 99.6% (inactive). On to `NC1(CN2CCC(n3c(=O)[nH]c4cc(Cl)ccc43)CC2)CCCC1` (tested in a mixture with another compound), for which the remaining activity was 94.3% (inactive).

Consider `O=C(NCCN1CC=C(n2c(=O)[nH]c3ccccc32)CC1)[C@H]1C[C@@H]1c1ccccc1`, for which the remaining activity was 114% (inactive). Then `O=C(NCCN1CCC(n2c(=O)[nH]c3ccccc32)CC1)c1cscn1`, with 57.9% (inactive); and `O=C(NCCN1CCC(n2c(=O)[nH]c3cc(Cl)ccc32)CC1)c1ccc2ccccc2c1`, with 63.9% (inactive); and `C[C@H](N)CN1CCC(c2nc3ccccc3n2C)CC1` (tested in a mixture with another compound), with 81.2% (inactive). Then `O=C(NCCN1CCC(n2c(=O)[nH]c3ccccc32)CC1)c1cnc2ccccc2n1`, with 87.4% (inactive).

Regarding `Cc1ccc(NC(=S)NCCN2CCC(n3c(=O)[nH]c4ccccc43)CC2)cc1`, the remaining activity was 146% (inactive). To `CC(C)[C@@H](CN1CCC(n2c(=O)[nH]c3ccccc32)CC1)NC(=O)[C@@H]1C[C@H]1c1ccccc1` belongs 74% (inactive). To `O=C(C1C[C@@H]1c1ccccc1)N1CCC2(CC1)C(=O)NCN2c1ccccc1` (stereo not given in full) belongs 84% (inactive).
